Among the data in ChEMBL document CHEMBL1157539, “Thousands of chemical starting points for antimalarial lead identification” (Nature, 2010) are Inhibition values, retold here.

Common to all, as to type: functional
The subject of experiment [1] is Plasmodium falciparum. As to the kind of experiment: GSK_TCMDC: Inhibition of Plasmodium falciparum 3D7 in whole red blood cells, using parasite LDH activity as an index of growth. Test compounds present at 2uM.
Experiment [2] relates to Plasmodium falciparum. As to the kind of experiment: GSK_TCMDC: Inhibition of Plasmodium falciparum Dd2 in whole red blood cells, using parasite LDH activity as an index of growth. Test compounds present at 2uM.
A further experiment concerns HepG2. The experiment is described as follows: GSK_TCMDC: Percent inhibition of human HepG2 cell line. Test compounds present at 10uM.

The term Inhibition denotes the relative decrease from the control value, in per cent. Regarding `Fc1ccc2[nH]cc(CCNCc3ccc(-c4cccc(-c5nc6ccccc6[nH]5)c4)cc3)c2c1.O=C(O)C(F)(F)F`, the Inhibition with Plasmodium falciparum [1] was found to be 100%; with Plasmodium falciparum [2], 99%; in the experiment with HepG2, 69%.

In the case of `O=C(Nc1cccc(C2=NCCN2)c1)Nc1cccc(C2=NCCN2)c1` [IMIDOCARB], the results for the Inhibition in the experiment with Plasmodium falciparum [1], in the experiment with Plasmodium falciparum [2] and in the experiment with HepG2 were 98%, 99% and 16%, respectively.

Turning to `O=C(Nc1cccc(C(F)(F)F)c1)N1CCOC(CCN2CCC(c3ccccc3)CC2)(c2ccc(Cl)c(Cl)c2)C1` (stereo not given), the values for the Inhibition in the experiment with Plasmodium falciparum [1], with Plasmodium falciparum [2] and in the experiment on HepG2 were 87%, 69% and 15%, respectively.

`CCN(CC)C(=O)C1CCN(C(C(=O)N2CCN(CC(=O)N3CCCC3)CC2)c2cc3ccccc3o2)CC1` (stereo not given): the Inhibition is 98% in the experiment on Plasmodium falciparum [1], 4% in the experiment with Plasmodium falciparum [2] and 0% with HepG2.

For `CCOC(=O)c1cncc(/C=C/c2cc(C)cnc2N)c1`, the Inhibition turned out to be 86% in the experiment with Plasmodium falciparum [1], 3% with Plasmodium falciparum [2] and 4% with HepG2.

For the molecule `CCCC(C)Nc1nc(C)cc(NCCC(=O)Nc2ccccc2)n1.O=C(O)C(F)(F)F` (stereo not given), the Inhibition was 96% in the experiment with Plasmodium falciparum [1], 11% in the experiment on Plasmodium falciparum [2] and 12% in the experiment on HepG2.

On to `Fc1ccc2[nH]c(-c3ccc(-c4cccc(CN5CCCCC5)c4)cc3)nc2c1.O=C(O)C(F)(F)F`, for which the Inhibition was determined as 100% in the experiment with Plasmodium falciparum [1], 100% in the experiment on Plasmodium falciparum [2] and 10% in the experiment on HepG2.

Consider `COc1ccc2nccc(NC(=O)CNCc3ccc(-c4ccccc4)cc3)c2c1`, for which the results for the Inhibition in the experiment on Plasmodium falciparum [1], with Plasmodium falciparum [2] and with HepG2 were 100%, 35% and 11%, respectively.

As for `CCOc1ccccc1NC(=O)Nc1ccc2c(c1)CCN(C1CCC1)CC2.Cl`, the Inhibition with Plasmodium falciparum [1] is 88%; in the experiment on Plasmodium falciparum [2] it was 2%; in the experiment with HepG2 it was 15%.

Take `O=C(NCc1cc2c(cc1Cl)OCO2)c1ccc(CNC2CCN(Cc3ccccc3)CC2)cc1.O=C(O)C(F)(F)F`: the Inhibition with Plasmodium falciparum [1] worked out at 100%; in the experiment on Plasmodium falciparum [2] it was 47%; in the experiment with HepG2, 11%.
